# Measurements from publication PMC7862700, “An all-to-all approach to the identification of sequence-specific readers for epigenetic DNA modifications on cytosine”.
# Experiments:
# Experiment in all cases: DAPPL (digital affinity profiling via proximity ligation, sequencing); 10 mM Tris-HCl pH 7.5, 50 mM NaCl, 1 mM DTT, 4% glycerol, room temperature, 30 min; GST-TFs on glutathione beads, 16-mer random dsDNA library, 0.1% formaldehyde crosslink after washing; high values mean tight binding
# [1] = molecular target: T1, FEV (Homo sapiens, UniProt Q99581 1-238); conditions: protein: recombinant; tags: N-terminal GST; dsDNA, one strand shown
# T1 sequence: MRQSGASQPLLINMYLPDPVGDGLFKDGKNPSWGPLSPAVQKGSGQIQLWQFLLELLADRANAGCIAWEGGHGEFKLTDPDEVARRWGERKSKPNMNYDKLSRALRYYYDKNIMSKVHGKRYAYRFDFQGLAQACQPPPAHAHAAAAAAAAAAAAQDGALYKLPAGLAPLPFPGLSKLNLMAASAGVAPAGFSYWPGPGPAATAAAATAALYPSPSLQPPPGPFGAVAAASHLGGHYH
# How it was run: (§1)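 Binding signal is each hexamer's read frequency for a factor divided by its frequency in the tag-only sample. The factors were GST-fused human transcription factors from yeast, captured on glutathione beads, DNA-barcoded and pooled with that sample. Pools were incubated with 200 nmole of a random double-stranded 16-mer DNA library in Tris/NaCl/DTT/glycerol buffer at room temperature for 30 min, then washed, crosslinked with 0.1% formaldehyde, proximity-ligated with BsaI/T4 ligase (1 h, 37 °C), PCR-amplified and sequenced on an Illumina NextSeq500.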
# [2] = molecular target: ETV5 (Homo sapiens, UniProt P41161 1-510); conditions: protein: recombinant; tags: N-terminal GST; dsDNA, one strand shown
# ETV5, sequence (P41161 whole entry): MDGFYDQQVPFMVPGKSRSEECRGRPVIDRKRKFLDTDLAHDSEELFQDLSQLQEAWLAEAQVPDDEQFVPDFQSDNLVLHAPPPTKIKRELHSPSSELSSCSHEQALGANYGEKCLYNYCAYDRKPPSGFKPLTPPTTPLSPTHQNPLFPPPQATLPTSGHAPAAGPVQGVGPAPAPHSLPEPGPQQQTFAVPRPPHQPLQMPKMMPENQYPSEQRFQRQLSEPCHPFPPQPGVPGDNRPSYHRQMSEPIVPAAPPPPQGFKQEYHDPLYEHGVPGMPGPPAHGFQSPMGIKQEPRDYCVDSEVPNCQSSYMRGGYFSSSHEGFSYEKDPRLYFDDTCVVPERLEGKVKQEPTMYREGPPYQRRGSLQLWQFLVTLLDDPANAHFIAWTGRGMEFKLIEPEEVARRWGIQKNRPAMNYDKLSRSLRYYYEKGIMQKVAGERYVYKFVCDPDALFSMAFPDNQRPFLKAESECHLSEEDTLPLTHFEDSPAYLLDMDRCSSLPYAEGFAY
# How it was run: as §1
# [3] = molecular target: HSF1 (Homo sapiens, UniProt Q00613 1-529); conditions: protein: recombinant; tags: N-terminal GST; chain copies: 3; dsDNA, one strand shown
# HSF1, sequence (Q00613 whole entry): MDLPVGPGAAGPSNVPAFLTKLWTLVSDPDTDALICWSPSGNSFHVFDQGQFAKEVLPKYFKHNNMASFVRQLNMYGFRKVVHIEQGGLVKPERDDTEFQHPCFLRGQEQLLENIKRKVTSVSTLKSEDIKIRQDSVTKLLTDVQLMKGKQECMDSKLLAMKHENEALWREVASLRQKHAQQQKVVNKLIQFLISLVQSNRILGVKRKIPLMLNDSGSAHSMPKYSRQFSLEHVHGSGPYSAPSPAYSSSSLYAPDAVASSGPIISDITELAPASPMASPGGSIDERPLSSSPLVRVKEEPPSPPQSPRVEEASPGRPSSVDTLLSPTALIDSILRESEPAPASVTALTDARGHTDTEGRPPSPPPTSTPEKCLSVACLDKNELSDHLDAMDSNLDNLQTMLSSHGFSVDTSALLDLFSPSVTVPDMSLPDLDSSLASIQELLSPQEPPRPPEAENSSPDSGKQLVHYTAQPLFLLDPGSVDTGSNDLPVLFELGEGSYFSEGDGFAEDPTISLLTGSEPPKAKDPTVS
# How it was run: as §1
# [4] = molecular target: T2, SPIC (Homo sapiens, UniProt Q8N5J4 1-248); conditions: protein: recombinant; tags: N-terminal GST; dsDNA, one strand shown
# T2 sequence: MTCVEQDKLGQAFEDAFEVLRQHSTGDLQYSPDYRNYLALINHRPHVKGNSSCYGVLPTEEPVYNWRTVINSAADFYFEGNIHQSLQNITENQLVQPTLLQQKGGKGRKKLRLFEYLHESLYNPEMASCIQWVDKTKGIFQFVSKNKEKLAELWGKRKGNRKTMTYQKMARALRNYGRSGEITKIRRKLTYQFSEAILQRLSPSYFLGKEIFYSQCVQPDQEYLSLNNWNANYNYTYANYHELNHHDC
# How it was run: as §1
# [5] = molecular target: ELF4 (Homo sapiens, UniProt Q99607 1-663); conditions: protein: recombinant; tags: N-terminal GST; dsDNA, one strand shown
# ELF4, sequence (Q99607 whole entry): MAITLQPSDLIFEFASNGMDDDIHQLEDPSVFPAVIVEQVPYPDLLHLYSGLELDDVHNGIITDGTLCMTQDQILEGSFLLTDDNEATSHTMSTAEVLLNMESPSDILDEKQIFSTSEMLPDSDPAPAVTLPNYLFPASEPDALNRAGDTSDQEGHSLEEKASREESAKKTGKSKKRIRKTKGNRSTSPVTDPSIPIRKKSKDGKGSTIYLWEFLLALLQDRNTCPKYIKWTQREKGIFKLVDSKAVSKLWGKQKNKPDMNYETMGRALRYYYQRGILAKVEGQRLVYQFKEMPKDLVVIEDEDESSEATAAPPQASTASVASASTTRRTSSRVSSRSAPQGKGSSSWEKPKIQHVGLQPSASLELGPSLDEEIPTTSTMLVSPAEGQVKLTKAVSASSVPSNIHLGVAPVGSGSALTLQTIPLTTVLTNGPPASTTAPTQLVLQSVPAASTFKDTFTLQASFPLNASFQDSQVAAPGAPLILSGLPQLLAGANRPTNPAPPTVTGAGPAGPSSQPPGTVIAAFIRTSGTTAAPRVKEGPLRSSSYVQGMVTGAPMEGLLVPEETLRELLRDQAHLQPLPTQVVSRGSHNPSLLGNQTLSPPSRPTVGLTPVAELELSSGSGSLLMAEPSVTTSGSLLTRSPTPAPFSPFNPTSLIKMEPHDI
# How it was run: as §1
# [6] = molecular target: T3, ELK4 (Homo sapiens, UniProt P28324-2 1-405); conditions: protein: recombinant; tags: N-terminal GST; dsDNA, one strand shown
# T3 sequence: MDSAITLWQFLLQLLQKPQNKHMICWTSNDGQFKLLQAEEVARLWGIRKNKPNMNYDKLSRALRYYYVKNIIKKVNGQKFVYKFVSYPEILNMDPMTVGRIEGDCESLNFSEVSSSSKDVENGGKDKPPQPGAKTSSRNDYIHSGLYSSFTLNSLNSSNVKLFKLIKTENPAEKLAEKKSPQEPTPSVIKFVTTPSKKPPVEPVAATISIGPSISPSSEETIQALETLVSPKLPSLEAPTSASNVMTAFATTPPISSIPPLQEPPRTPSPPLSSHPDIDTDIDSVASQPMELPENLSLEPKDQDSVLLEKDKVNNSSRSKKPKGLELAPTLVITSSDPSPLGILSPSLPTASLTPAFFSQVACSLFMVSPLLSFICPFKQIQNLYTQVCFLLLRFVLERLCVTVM
# How it was run: as §1
# [7] = molecular target: T4, ETV2 (Homo sapiens, UniProt O00321 1-342); conditions: protein: recombinant; tags: N-terminal GST; dsDNA, one strand shown
# T4 sequence: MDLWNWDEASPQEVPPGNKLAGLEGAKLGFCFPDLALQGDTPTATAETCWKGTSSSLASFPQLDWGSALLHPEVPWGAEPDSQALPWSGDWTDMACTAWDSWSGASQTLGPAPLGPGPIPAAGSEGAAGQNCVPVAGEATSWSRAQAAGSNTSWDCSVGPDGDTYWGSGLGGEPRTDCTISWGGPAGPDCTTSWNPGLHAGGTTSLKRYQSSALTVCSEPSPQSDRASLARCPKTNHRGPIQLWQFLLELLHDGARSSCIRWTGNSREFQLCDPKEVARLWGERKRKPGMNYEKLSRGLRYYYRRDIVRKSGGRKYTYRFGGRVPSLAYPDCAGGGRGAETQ
# How it was run: as §1
# [8] = molecular target: T5, ELF3 (Homo sapiens, UniProt P78545 1-371); conditions: protein: recombinant; tags: N-terminal GST; dsDNA, one strand shown
# T5 sequence: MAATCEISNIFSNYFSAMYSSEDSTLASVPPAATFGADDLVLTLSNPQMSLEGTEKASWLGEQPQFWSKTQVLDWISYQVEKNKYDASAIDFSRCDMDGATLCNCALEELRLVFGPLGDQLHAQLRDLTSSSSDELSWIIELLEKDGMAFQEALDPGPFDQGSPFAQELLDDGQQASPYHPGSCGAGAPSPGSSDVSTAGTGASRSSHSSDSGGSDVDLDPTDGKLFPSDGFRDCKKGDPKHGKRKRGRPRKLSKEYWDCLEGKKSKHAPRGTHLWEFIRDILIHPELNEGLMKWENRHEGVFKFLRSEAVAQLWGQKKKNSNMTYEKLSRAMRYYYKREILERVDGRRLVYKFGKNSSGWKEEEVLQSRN
# How it was run: as §1
# [9] = molecular target: CRX (Homo sapiens, UniProt O43186 1-299); conditions: protein: recombinant; tags: N-terminal GST; dsDNA, one strand shown
# CRX, sequence (O43186 whole entry): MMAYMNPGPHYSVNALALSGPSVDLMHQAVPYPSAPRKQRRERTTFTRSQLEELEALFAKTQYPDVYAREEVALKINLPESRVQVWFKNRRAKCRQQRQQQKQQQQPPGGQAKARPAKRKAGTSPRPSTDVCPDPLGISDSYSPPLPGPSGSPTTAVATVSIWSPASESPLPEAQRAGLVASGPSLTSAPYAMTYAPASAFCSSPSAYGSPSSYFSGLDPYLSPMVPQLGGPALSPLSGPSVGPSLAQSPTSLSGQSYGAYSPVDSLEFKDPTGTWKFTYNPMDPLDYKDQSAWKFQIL
# How it was run: as §1
# [10] = molecular target: ETV1 (Homo sapiens, UniProt P50549 1-477); conditions: protein: recombinant; tags: N-terminal GST; dsDNA, one strand shown
# ETV1, sequence (P50549 whole entry): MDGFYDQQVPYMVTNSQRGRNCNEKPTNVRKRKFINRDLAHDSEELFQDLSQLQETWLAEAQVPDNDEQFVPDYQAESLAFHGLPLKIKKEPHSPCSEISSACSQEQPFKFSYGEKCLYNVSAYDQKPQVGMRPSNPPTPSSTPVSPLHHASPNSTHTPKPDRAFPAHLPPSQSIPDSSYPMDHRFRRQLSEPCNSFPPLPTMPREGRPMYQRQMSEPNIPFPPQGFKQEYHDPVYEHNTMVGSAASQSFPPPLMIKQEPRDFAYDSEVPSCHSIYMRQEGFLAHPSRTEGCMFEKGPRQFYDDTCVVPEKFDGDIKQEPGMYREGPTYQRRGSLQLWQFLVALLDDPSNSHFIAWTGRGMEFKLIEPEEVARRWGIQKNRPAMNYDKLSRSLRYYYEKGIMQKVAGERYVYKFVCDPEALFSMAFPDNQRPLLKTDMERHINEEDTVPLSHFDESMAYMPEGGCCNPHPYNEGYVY
# How it was run: as §1
# [11] = molecular target: T6, ERF (Homo sapiens, UniProt P50548 1-548); conditions: protein: recombinant; tags: N-terminal GST; dsDNA, one strand shown
# T6 sequence: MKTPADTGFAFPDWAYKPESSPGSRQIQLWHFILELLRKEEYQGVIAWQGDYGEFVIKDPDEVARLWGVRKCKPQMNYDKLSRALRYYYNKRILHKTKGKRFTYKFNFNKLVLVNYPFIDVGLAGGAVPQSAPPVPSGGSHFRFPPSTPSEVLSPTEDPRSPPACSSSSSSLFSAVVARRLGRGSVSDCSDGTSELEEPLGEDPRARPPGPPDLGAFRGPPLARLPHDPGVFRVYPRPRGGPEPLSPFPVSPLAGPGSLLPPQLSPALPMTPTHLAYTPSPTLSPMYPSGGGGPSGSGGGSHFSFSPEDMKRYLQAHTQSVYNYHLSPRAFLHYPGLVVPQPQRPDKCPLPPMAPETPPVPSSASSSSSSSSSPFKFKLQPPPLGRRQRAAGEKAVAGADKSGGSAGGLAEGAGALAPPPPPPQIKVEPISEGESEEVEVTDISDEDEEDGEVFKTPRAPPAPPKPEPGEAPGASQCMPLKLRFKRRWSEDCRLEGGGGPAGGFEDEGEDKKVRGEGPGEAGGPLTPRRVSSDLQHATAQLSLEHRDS
# How it was run: as §1
# [12] = molecular target: T7, ETV3L (Homo sapiens, UniProt Q6ZN32 1-361); conditions: protein: recombinant; tags: N-terminal GST; dsDNA, one strand shown
# T7 sequence: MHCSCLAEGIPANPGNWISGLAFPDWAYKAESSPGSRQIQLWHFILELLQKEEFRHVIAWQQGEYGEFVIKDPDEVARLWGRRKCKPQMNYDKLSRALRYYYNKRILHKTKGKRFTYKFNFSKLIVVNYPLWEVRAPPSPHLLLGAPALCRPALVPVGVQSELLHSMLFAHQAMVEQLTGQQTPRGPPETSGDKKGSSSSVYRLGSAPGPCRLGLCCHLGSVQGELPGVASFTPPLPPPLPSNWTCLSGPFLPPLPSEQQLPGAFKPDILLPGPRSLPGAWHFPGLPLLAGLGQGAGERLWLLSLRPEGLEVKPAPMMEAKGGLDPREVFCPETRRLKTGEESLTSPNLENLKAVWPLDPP
# How it was run: as §1
# [13] = molecular target: T8, ETS2 (Homo sapiens, UniProt P15036 1-469); conditions: protein: recombinant; tags: N-terminal GST; dsDNA, one strand shown
# T8 sequence: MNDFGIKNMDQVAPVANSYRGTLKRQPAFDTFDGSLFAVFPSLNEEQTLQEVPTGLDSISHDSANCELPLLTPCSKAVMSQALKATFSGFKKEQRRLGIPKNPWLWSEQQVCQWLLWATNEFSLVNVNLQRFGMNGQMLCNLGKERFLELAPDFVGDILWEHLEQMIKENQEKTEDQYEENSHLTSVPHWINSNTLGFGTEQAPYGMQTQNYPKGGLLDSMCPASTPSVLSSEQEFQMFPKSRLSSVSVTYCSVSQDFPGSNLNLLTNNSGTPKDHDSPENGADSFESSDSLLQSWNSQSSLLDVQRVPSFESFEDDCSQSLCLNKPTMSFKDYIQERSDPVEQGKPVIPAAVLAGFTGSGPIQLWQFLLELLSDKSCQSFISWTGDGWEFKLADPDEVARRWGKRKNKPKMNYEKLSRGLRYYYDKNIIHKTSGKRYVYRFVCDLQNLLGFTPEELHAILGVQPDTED
# How it was run: as §1
# [14] = molecular target: T9, SPDEF (Homo sapiens, UniProt O95238 1-335); conditions: protein: recombinant; tags: N-terminal GST; dsDNA, one strand shown
# T9 sequence: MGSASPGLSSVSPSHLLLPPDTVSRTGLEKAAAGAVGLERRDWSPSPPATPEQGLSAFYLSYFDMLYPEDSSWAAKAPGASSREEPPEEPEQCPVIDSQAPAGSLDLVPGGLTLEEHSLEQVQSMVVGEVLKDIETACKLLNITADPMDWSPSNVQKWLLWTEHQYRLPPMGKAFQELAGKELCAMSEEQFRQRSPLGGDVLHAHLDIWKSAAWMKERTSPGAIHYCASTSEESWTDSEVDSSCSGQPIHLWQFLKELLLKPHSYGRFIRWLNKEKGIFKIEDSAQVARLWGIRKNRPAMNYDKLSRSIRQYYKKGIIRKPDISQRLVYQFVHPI
# How it was run: as §1
# [15] = molecular target: T10, ETV7 (Homo sapiens, UniProt Q9Y603 1-341); conditions: protein: recombinant; tags: N-terminal GST; dsDNA, one strand shown
# T10 sequence: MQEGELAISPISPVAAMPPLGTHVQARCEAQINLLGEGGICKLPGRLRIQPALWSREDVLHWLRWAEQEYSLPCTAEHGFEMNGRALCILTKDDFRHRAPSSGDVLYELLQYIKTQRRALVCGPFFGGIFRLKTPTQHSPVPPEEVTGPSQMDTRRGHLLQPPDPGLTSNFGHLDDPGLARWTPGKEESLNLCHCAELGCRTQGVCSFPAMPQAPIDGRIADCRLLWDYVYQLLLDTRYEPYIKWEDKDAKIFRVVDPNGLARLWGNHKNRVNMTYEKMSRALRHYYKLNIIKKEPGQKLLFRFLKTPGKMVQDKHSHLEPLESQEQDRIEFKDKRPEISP
# How it was run: as §1
# [16] = molecular target: T11, ELF5 (Homo sapiens, UniProt Q9UKW6-2 1-255); conditions: protein: recombinant; tags: N-terminal GST; dsDNA, one strand shown
# T11 sequence: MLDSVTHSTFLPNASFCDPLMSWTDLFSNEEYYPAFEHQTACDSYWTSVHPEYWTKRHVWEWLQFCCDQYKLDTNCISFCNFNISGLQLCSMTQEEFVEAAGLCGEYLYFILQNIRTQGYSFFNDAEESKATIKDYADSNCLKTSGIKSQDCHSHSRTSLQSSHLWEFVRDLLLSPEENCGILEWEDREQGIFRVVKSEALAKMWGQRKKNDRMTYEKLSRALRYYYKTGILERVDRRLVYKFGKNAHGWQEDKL
# How it was run: as §1
# [17] = molecular target: T12, ETV3 (Homo sapiens, UniProt P41162-2 1-143); conditions: protein: recombinant; tags: N-terminal GST; dsDNA, one strand shown
# T12 sequence: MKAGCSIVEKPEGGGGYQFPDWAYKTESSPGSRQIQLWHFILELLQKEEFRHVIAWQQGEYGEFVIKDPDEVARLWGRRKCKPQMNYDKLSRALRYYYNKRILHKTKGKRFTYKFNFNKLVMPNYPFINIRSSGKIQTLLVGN
# How it was run: as §1
# [18] = molecular target: ETV6 (Homo sapiens, UniProt P41212 1-452); conditions: protein: recombinant; tags: N-terminal GST; dsDNA, one strand shown
# ETV6, sequence (P41212 whole entry): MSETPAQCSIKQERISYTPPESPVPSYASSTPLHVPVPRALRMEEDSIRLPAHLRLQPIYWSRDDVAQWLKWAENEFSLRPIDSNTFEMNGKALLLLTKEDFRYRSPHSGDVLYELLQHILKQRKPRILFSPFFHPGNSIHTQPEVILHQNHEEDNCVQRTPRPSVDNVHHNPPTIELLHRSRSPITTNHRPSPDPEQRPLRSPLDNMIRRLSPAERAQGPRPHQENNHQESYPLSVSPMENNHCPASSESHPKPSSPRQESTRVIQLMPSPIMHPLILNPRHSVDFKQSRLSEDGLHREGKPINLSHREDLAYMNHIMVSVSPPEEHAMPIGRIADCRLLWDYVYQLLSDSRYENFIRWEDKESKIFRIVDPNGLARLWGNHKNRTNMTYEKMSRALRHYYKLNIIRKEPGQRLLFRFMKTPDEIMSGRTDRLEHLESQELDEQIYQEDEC
# How it was run: as §1
sequence,measurement,setting,value
AAAGAA,binding signal,[1],"1.23 fold enrichment (6-mer frequency, TF over GST control)"
same,binding signal,[2],"1.22 fold enrichment (6-mer frequency, TF over GST control)"
same,binding signal,[3],"1.99 fold enrichment (6-mer frequency, TF over GST control)"
same,binding signal,[4],"1.17 fold enrichment (6-mer frequency, TF over GST control)"
same,binding signal,[5],"1.29 fold enrichment (6-mer frequency, TF over GST control)"
same,binding signal,[6],"1.32 fold enrichment (6-mer frequency, TF over GST control)"
same,binding signal,[7],"1.25 fold enrichment (6-mer frequency, TF over GST control)"
same,binding signal,[8],"1.29 fold enrichment (6-mer frequency, TF over GST control)"
same,binding signal,[9],"1.48 fold enrichment (6-mer frequency, TF over GST control)"
same,binding signal,[10],"1.29 fold enrichment (6-mer frequency, TF over GST control)"
same,binding signal,[11],"1.27 fold enrichment (6-mer frequency, TF over GST control)"
same,binding signal,[12],"1.19 fold enrichment (6-mer frequency, TF over GST control)"
same,binding signal,[13],"1.26 fold enrichment (6-mer frequency, TF over GST control)"
same,binding signal,[14],"1.18 fold enrichment (6-mer frequency, TF over GST control)"
same,binding signal,[15],"1.36 fold enrichment (6-mer frequency, TF over GST control)"
same,binding signal,[16],"1.23 fold enrichment (6-mer frequency, TF over GST control)"
same,binding signal,[17],"1.2 fold enrichment (6-mer frequency, TF over GST control)"
same,binding signal,[18],"1.3 fold enrichment (6-mer frequency, TF over GST control)"
